This is part of a sample that, as a whole, favours compounds with a hit. Of some 79,000 tested, about 15% had one in any assay. A number with no mark means an inactive call. Calls of active or inactive are those of the source. Cut-off read from the data, not from the text of the source: active = growth inhibition above about 70%; inactive = the rest. Where a SMILES comes first, the peptide text is derived from it. [ ]: non-standard residue; d: D form. The star is where a group is joined. ξ: configuration not given here. NMeF = CN[C@@H](Cc1ccccc1)C(=O)O; NMeV = CN[C@H](C(=O)O)C(C)C; ξNMeN = CNC(CC(N)=O)C(=O)O; NMeA = CN[C@@H](C)C(=O)O; ξNMeV = CNC(C(=O)O)C(C)C; Boc = CC(C)(C)OC(=O)*
What was measured:
[1] = NCI Yeast Anticancer Drug Screen. Data for the rad50 strain (AID 155);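 note: 0% = growth of vehicle-only cultures of the same strain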; details: S. cerevisiae rad50 strain growth inhibition; at 50.0 µM; hits give high values
In short: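 Readout: growth inhibition relative to vehicle-treated cultures. Compound exposure was carried out in a genetically defined yeast strain deficient in DNA damage repair.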

[2] = NCI Yeast Anticancer Drug Screen. Data for the mec2-1 strain (AID 157); details: S. cerevisiae mec2-1 strain, at 50.0 µM, hits give high values
In short: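 mec2-1 yeast strain, carrying an alteration in DNA damage repair or cell cycle control, was exposed to compounds; growth inhibition was measured relative to vehicle-treated controls.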

[3] = NCI Yeast Anticancer Drug Screen. Data for the sgs1 mgt1 strain (AID 161);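 note: 0% = growth of cultures given vehicle only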; details: S. cerevisiae sgs1 mgt1 strain, at 50.0 µM, hits give high values
In short: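 Compounds are added to genetically altered yeast, and growth is compared with cultures given vehicle alone to give percent inhibition.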

[4] = NCI Yeast Anticancer Drug Screen. Data for the cln2 rad14 strain (AID 165);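 note: 0% = growth equal to vehicle treated cultures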; details: S. cerevisiae cln2 rad14 strain, at 50.0 µM, hits give high values
In short: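 Yeast carrying cln2 and rad14 alterations (cell cycle control and DNA damage repair) were exposed to compounds. Growth inhibition was measured against vehicle-treated controls.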

[5] = NCI Yeast Anticancer Drug Screen. Data for the bub3 strain (AID 167); details: S. cerevisiae bub3 mutant strain, at 50.0 µM, hits give high values
In short: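 Readout: yeast growth inhibition, expressed relative to vehicle-only wells. The test organism is a mutant strain from a panel with lesions in DNA repair or checkpoint genes.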

[6] = NCI Yeast Anticancer Drug Screen. Data for the mlh1 rad18 strain (AID 175); details: S. cerevisiae mlh1 rad18 strain growth inhibition; at 50.0 µM; hits give high values
In short: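 Growth inhibition of the yeast strain was measured after compound exposure and expressed relative to vehicle-treated controls. The strain carries defined defects in DNA damage repair.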

Row | Compound | growth inhibition [1] | growth inhibition [2] | growth inhibition [3] | growth inhibition [4] | growth inhibition [5] | growth inhibition [6]
1 | O=c1oc2c(c(N(c3ccccc3)c3ccccc3)c1Cl)CCc1nc(-c3ccccc3)sc1-2 | 3% | -1.25% | -7.6% | 10.8% | -1.55% | -14.9%
2 | Cc1c([N+](=O)[O-])cc2c(c1[N+](=O)[O-])C(=O)c1ccccc1-2 | -2.1% | 4.35% | 8.5% | -14.9% | -6.05% | 7.9%
3 | C1CCC(NCSC2=NCCS2)CC1 | 36.5% | -4.7% | 0.05% | -29.8% | 7.95% | 1.9%
4 | Oc1cc2oc3cc(O)c(O)cc3c2cc1O | 7% | 10.4% | 9.85% | 35.4% | 6.1% | 23.9%
5 | Brc1ccc(-c2cc(-c3ccc4c(c3)OCO4)c(-c3cccs3)n2Cc2ccccc2)cc1 | -17.9% | -7.55% | -0.5% | 20.1% | -24.6% | -30.1%
6 | c1cc(Cc2ccsc2)cs1 | -8.2% | 4.1% | -4.5% | -7.1% | -11.7% | -10.8%
7 | Nc1ncnc2c1[nH]c(=O)n2-c1ccccc1 | -46.6% | -30.5% | -16.6% | -1.3% | -17.1% | -6.9%
8 | CCCc1cc(=O)oc2c3c(c4c(c12)OC(C)(C)C=C4)O[C@H](C)[C@@H](C)C3O (stereo not given in full) | -6.25% | 9.3% | -1.45% | -1.5% | 11.3% | -3.4%
9 | COC(=O)[C@H](C)N(C)C(=O)C(CC(N)=O)N(C)C(=O)[C@H](Cc1ccccc1)N(C)C(=O)[C@@H]1CCCN1C(=O)[C@H](C(C)C)N(C)C(=O)C(C(C)C)N(C)C(=O)[C@@H](NC(=O)OC(C)(C)C)C(C)C (stereo not given in full) (Boc-V[ξNMeV][NMeV]P[NMeF][ξNMeN][NMeA]-OMe) | -20.1% | -16.6% | -13.9% | 8.9% | 8.65% | -5.4%
10 | CC(C)NNC(=O)c1ccc(N)cc1 | 16.1% | 6.05% | 4.55% | 6.55% | 4.8% | 6.35%
11 | CCCCCCCCCCCCCCCCOc1ccc(/C=N/Nc2ccccc2)cc1OC | -20.1% | -22.2% | -25.9% | 0.95% | -32% | -13.6%
12 | O=C(Cc1cccc(CC(=O)c2ccccc2)n1)c1ccccc1 | 9.25% | -4.75% | 18.5% | -52.2% | -43% | 10.4%
13 | c1ccc2c(c1)cc1n2CCc2c-1[nH]c1ccccc21 | 26.2% | 18.6% | 4.2% | 18.1% | 19.9% | 20.9%
14 | Cc1cc(=O)n(C)c2ccc(N)cc12 | -3.85% | 3.75% | -4% | -14.8% | 10.5% | 1.85%
15 | COc1cc([N+](=O)[O-])cc(C(C)=O)c1O | 17.9% | 37.2% | 31.5% | 2.45% | 15.1% | 38.5%
16 | CC/C(=N/NS(=O)(=O)c1ccc(C)cc1)c1ccc(O)cc1 | 22.7% | 18.1% | 7.9% | 36.8% | 25.5% | 46.6%
17 | C/C(=C/c1ccccc1)C(=O)O | -3.8% | -18.8% | -22% | -20.1% | -20.8% | -2.45%
18 | CCOC(=O)NC1CCc2ccccc2C1 (stereo not given) | 5.95% | 0.3% | 4% | -13.9% | -3% | 2.6%
19 | CCN(CC)C(=O)CNC(=O)c1c2nc3c(C(=O)NCC(=O)N(CC)CC)ccc(C)c3oc-2c(C)c(=O)c1N | 16.9% | 33.9% | 8.95% | 32.9% | 10.9% | 30.6%
20 | COc1cc(CN=c2nc(N(C)C)ss2)cc(OC)c1OC | -27.8% | -11.2% | 9.15% | -3.35% | -11.6% | -4.35%

Row | Compound | growth inhibition [1] | growth inhibition [2] | growth inhibition [3] | growth inhibition [4] | growth inhibition [5] | growth inhibition [6]
21 | O=C(NCCN1CCCCC1)c1cccc(I)c1 | 2.45% | -4.85% | 15.5% | 28.3% | 8.15% | 16%
22 | COC(=O)CN1C(=O)OC(c2ccccc2)C1=O (stereo not given) | -0.4% | 1.15% | -4.1% | 8.15% | -3.85% | -13.4%
23 | COc1ccc(/C=C2/CSC/C(=C/c3ccc(OC)c(OC)c3)C2=O)cc1OC | -16.2% | 11.7% | 6.8% | -40.8% | 10.2% | -1.35%
24 | CCC(C)N(C(C)=O)C(C)CC (stereo not given) | -4.15% | -17.2% | -13.4% | 15.2% | 2% | 1.85%
25 | COc1cc(C=O)ccc1OC(=O)Nc1cc(Cl)ccc1C | 6.6% | 6.7% | 10.8% | 5.75% | 13.2% | 8.85%
26 | CCc1c(CN)c(CC)c(CNC2=NCCN2)c(CC)c1CNC1=NCCN1 | 13.6% | 3.45% | 12.2% | 10.9% | 12.8% | 15.2%
27 | COC(=O)C(=O)C(C(=O)C(=O)Nc1cc([N+](=O)[O-])ccc1[N+](=O)[O-])c1nc2ccc(C(=O)c3ccccc3)cc2[nH]c1=O (stereo not given) | 29.7% | 15.8% | 4.1% | -16.1% | 40.6% | 18.9%
28 | O=Cc1ccc(F)cc1[N+](=O)[O-] | 1.1% | 3.65% | -15.8% | 1.1% | -2.25% | -17.2%
29 | CCCCCCCC/C=C\CCCCCCCC(=O)NCCN1CCCCC1 | 99% (active) | 99.5% (active) | 99.6% (active) | 97.8% (active) | 99% (active) | 99.2% (active)
30 | COC(=O)CCNc1c(OC)ccc2ccccc12 | 22.1% | 3.85% | 11.8% | 17.9% | 28.4% | -5%
31 | CCOC(=O)c1ccc(NC(NC(=O)CC)(C(F)(F)F)C(F)(F)F)cc1 | -26.6% | -20.4% | -69.2% | -19.1% | -8.9% | -54%
32 | CC1CCC2C(C)C3C(CC4C5CC=C6CC(O)CCC6(C)C5CCC43COC(=O)c3ccccc3)N2C1 (stereo not given) | 44.4% | 16.8% | 55.8% | 21.4% | 5.95% | 42.6%
33 | C=C1C(=O)OC2/C=C(\C)CC(O)/C=C(/C)CC(OC(=O)C(O)(CO)C(C)S)C12 (stereo not given) | -14% | 6.55% | -22.4% | 3% | -3.8% | -22.7%
34 | CC1=C(C)OCC1 | 8.9% | 4% | 9.25% | 7.85% | 4.2% | 5.5%
35 | NC(=O)c1csc(C2O[C@@H](COP(=O)(O)OP(=O)(O)OC[C@H]3OC(n4cnc5c(N)ncnc54)[C@H](O)[C@@H]3O)[C@H](O)[C@@H]2O)n1 (stereo not given in full) | 28.8% | -0.75% | -0.55% | -37.5% | 2.75% | 10.9%
36 | c1ccc(CSc2ncnc3oc(-c4ccccc4)nc23)cc1 | 22.5% | 17.2% | 13.6% | 11.2% | 24% | 16.4%
37 | CCCNC(=S)N/N=C/c1cccc(C)n1 | -23.3% | -26.1% | 2.15% | 15.2% | 24.2% | -12%
38 | CCOc1ccccc1NC(=O)CC1Sc2ccccc2NC1=O (stereo not given) | 24.5% | -14.7% | 15.3% | 2.55% | 3.85% | 21.5%
39 | Nc1c2c(cc3c1C(=O)c1ccccc1C3=O)OCO2 | 47.8% | 20% | 29.4% | 16.2% | 22% | 39%
40 | CCCCCC1(C)OCC(c2ccccc2)O1 (stereo not given) | -12.8% | -9.45% | -21% | -47% | -13.3% | 21.1%

— PubChem BioAssay (NCI)
